RE007 growth inh – qHTS Assay for Inhibitors of the HIV-1 protein Vpr. S. pombe RE007 Vpr strain, BacTiter-Glo ATP luminescence, 24 h. Potency, µM (titrated, usually from 92.2 µM), inactives show at the highest dose activity change, negative = less growth, hits mostly inhibitors. 360,000 compounds, 0.21% hits; active means well fitted falling curve with a large enough effect; inconclusive means small, poorly fitted or top-dose-only effect; inactive means no such curve, though single readings can be large or run the other way; further: potency means the concentration at half of the fitted maximal effect; on the % scale 0 is the no-effect control and ±100 the full control effect; nearly all actives have a fitted effect of over 50% in size
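Fission yeast strain RE007, carrying one chromosomally integrated HIV-1 vpr copy, was seeded at OD 0.01 in PMG+AL medium with 23 nL pinned compound. After 24 h at 30 °C and 99% humidity, viability was read by BacTiter-Glo luminescence.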
CHX counter – Cycloheximide Counterscreen for Small Molecule Inhibitors of Shiga Toxin; cell reporter, cycloheximide protein synthesis inhibition counterscreen; max response, %; 300,000 compounds, 12% hits; AID 2314, 2010; in the data active means max response mostly above about 13%, no sharp cut-off; inactive means mostly below about 14%; further: read at 38.3 µM for the half of the compounds with a filed dose; 0% is about no effect
LmPK inhibitor – qHTS Assay for Inhibitors of Leishmania Mexicana Pyruvate Kinase (LmPK). Potency, µM (series often up to 57.5 µM), inactives show at the top dose activity change, negative = inhibition, actives largely listed as inhibitors. 290,000 compounds, 0.37% hits. Q27686. purified LmPK, Kinase-Glo ATP luminescence, 1 h; further: potency means the concentration at half of the fitted maximal effect; on the % scale 0 is the no-effect control and ±100 the full control effect
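Screened at intermediate enzyme activity to detect both inhibitors and activators: LmPK at 0.1 nM, with a 0.5 nM enzyme column as activation reference. PEP 0.5 mM, ADP 0.1 mM; ATP detected by luminescence after 1 h.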
FBPA Giardia inh – qHTS Assay for Inhibitors of Fructose-1,6-bisphosphate Aldolase from Giardia Lamblia. A8B2U2. purified Giardia FBPA. Potency, µM (top dose mostly 59.6 µM), for the others: at the top dose activity, negative = inhibition, hits mostly inhibitors. 290,000 compounds, 0.71% hits. AID 2451, 2010; further: potency means the concentration at half of the fitted maximal effect; on the % scale 0 is the no-effect control and ±100 the full control effect; nearly all actives have a fitted effect of over 55% in size
Target sequence (A8B2U2 whole entry, looked up): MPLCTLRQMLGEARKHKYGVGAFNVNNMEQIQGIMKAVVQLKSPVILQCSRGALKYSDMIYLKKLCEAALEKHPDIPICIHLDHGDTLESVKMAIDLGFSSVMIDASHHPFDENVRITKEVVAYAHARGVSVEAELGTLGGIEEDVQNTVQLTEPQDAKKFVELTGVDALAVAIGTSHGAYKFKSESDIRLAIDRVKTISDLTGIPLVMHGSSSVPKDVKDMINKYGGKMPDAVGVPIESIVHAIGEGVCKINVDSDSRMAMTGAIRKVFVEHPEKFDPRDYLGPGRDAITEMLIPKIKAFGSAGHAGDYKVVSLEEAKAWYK
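40 nM FBPA preincubated 10 min at RT with compound (up to 57.5 uM final), then substrate plus GAPDH/TPI/NAD/arsenate coupling and diaphorase/resazurin added. Fluorescence read after 20 min at RT, 525/598 nm.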
TbPYK inhibitor – qHTS of Trypanosoma Brucei Inhibitors | pyruvate kinase (Trypanosoma brucei), Q57TT1 | TbPYK enzyme, Kinase-Glo Plus ATP luminescence, 45 min | Potency, µM (doses to about 76.8 µM), inactives show at the top dose activity, negative = inhibition, most hits filed as inhibitors | 410,000 compounds, 0.12% hits | AID 624173, 2012; further: potency means the concentration at half of the fitted maximal effect; on the % scale 0 is the no-effect control and ±100 the full control effect; nearly all actives have a fitted effect of over 50% in size
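Activity of T. brucei pyruvate kinase was followed by Kinase-Glo Plus luminescence after the enzyme reacted 45 min at room temperature with 130 uM ADP (final) and substrate. Test compounds were added before ADP at multiple concentrations.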
Shiga inhibitor – A qHTS for Small Molecule Inhibitors of Shiga Toxin; Vero cells, Shiga toxin protein synthesis inhibition reporter; inhibition, % at 38.7 µM; 290,000 compounds, 9.2% hits; in the data active means inhibition mostly above about 28%, no sharp cut-off; inactive means mostly below about 43%; further: 0% is about no effect
The depositor's hits bear a star; ? = inconclusive; nt = not tested or not shown; [ ] = dose if it differs, or a comment. The full list was thinned out, with hits kept by preference. Unless noted, the call rests on the fitted dose curve; in most records, active means well fitted curve in the direction sought with a large enough effect; inconclusive means small, poorly fitted or top-dose-only effect, or another doubt; inactive means no such curve, though single readings can be large; an effect the other way counts as inactive or inconclusive.

SMILES	RE007 growth inh	CHX counter	LmPK inhibitor	FBPA Giardia inh	TbPYK inhibitor	Shiga inhibitor
Fc1ccc(CN2CCN(c3ncccn3)CC2)cc1	9%	-2	-11%	-23%	21%	-13
Cc1nc2c(-c3ccc(F)cc3)cnn2c2c1CCC2	-10%	38*	2%	1%	0%	53*
COc1cc2c(cc1OC)C(c1ccc(-c3ccc(Cl)c(Cl)c3)o1)=NCC2	32µM*	1	13µM*	-21%	-28%	-9
O=C(Nc1cccc(F)c1)N1CC[C@@]2(CCCN(C(=O)c3cnccn3)C2)C1	nt	nt	nt	3%	0%	nt
Cc1ccc(C(=O)N[C@H](C(=O)OCc2nnc(-c3ccccc3)o2)C(C)C)cc1	2%	26*	3%	1%	-4%	24
COc1ccc(-c2cn3cccnc3n2)cc1F	-11%	44*	-9%	3%	-4%	51*
CCOC(=O)c1ccc(NC(=O)CSc2ccc(-c3sc(C)nc3C)nn2)cc1	nt	nt	nt	nt	-2%	nt
COc1ccc(-c2nnc(SCC(=O)c3ccc[nH]3)o2)cc1	3%	36*	-11%	5%	-2%	151*
CCCCOc1ccc(C(=O)NC(=S)Nc2ccc(CN3CCOCC3)cc2)cc1	17%	-4	-3%	0%	-5%	-12
COc1ccc(NC(=O)C(C)NS(=O)(=O)c2ccccc2)cc1Cl (configuration not stated)	4%	1	1%	-3%	-7%	-5
CCN(CC)S(=O)(=O)c1cccc(C(=O)N/N=C/c2ccc(O)c(O)c2O)c1	3%	-3	0%	4.5µM*	?	4
CCN(C(=O)Cn1ncc2c(=O)oc3ccccc3c21)c1ccccc1F	nt	nt	nt	nt	1%	nt
Cc1ccc2nc(N/C(=N/S(=O)(=O)c3ccc(F)cc3F)c3ccccc3)sc2c1	-9%	31*	3%	3%	3%	66*
O=C(CSc1nnc(-c2csc3c2CCCC3)o1)Nc1ccccc1	0%	58*	7%	2%	-7%	55*
COc1cccc(Nc2ncc3ncc(=O)n(C)c3n2)c1	nt	nt	nt	-25%	nt	nt
COc1ccc(-n2nc(C(=O)N3CCCCC3)c3c4ccccc4n(C)c3c2=O)cc1Cl	nt	nt	nt	nt	1%	nt
O=C1OC(C(=O)Nc2ccccc2)Cc2ccccc21 (configuration not stated)	7%	41*	5%	4%	-17%	64*
Cc1cc(C(=O)Nc2nc(C)c(C(=O)N(C)C)s2)ccc1[N+](=O)[O-]	23%	34*	-7%	-3%	-8%	54*
Cc1[nH]c2ccccc2c1N=Nc1ccccc1F	?	24*	3%	-12%	-1%	53*
CCc1nnc(SCC(=O)N(CC)c2ccccc2)c2cc3oc(C)cc3n12	nt	nt	nt	nt	0%	nt
CN(C)C(=O)CSc1nnc2sc3ccccc3n12	18%	-1	-2%	-11%	-1%	19
COc1cccc(-n2c(SCC(=O)Nc3nnc(C)s3)nc3c([nH]c4ccccc43)c2=O)c1	nt	nt	nt	nt	-6%	nt
O=C(NCCc1ccccc1)c1ccccc1NC(=O)C1CCCO1 (configuration not stated)	7%	30*	0%	3%	3%	67*
Cc1cc2nn(-c3ccc(Cl)cc3)nc2cc1N	nt	50*	-3%	-23%	-5%	113*
Cc1cc(SCC(=O)O)nc2ccccc12	2%	-2	-4%	8%	-1%	-18
SMILES	RE007 growth inh	CHX counter	LmPK inhibitor	FBPA Giardia inh	TbPYK inhibitor	Shiga inhibitor
Cc1ccc(CC(=O)NCC2CCCCC2)cc1	6%	26*	-3%	6%	5%	71*
O=C(Nc1ccc(S(=O)(=O)N2CCCCCC2)cc1)c1ccc(Br)o1	2%	13	1%	-5%	3%	19
CCCc1ccc2oc(C(=O)N(Cc3nccn3C)C(C)C)c(C)c2c1	-23%	21*	9%	-5%	-7%	35*
CC(NC(=O)C1CCN(S(=O)(=O)N2CCC3(CC2)OCCO3)CC1)c1ccccc1 (configuration not stated)	-6%	-2	7%	2%	0%	-4
Cc1ccc(-n2c(C)cc(C(=O)C(=O)Nc3ccccc3)c2C)c(C)c1	nt	nt	nt	nt	-1%	nt
CC(=O)c1ccc(Oc2nc(C)nc3c2oc2ccccc23)cc1	nt	nt	nt	nt	-2%	nt
O=C(Nc1ncc([N+](=O)[O-])s1)c1cccc([N+](=O)[O-])c1	-20%	43*	13µM*	?	-16%	105*
Cc1ccc(NS(=O)(=O)c2ccc(-c3ccc(=O)[nH]n3)o2)cc1N(C)C	-9%	44*	-7%	nt	0%	60*
O=C(Nc1cccc(-c2nc3ccccc3s2)c1)c1cc(=O)c2ccccc2o1	nt	14	0%	-1%	-5%	31*
Cc1ccc(SCCSc2nc(N)cc(=O)[nH]2)cc1	1%	22*	4%	-11%	-1%	33
O=C(O)Cn1nc(-c2ccccc2)cc1-c1ccccc1	1%	12	-5%	8%	-4%	9
c1ccc(Cn2c(SCc3nc4ccccc4s3)nnc2-c2ccco2)cc1	-13%	10	4%	-2%	28µM*	14
c1ccc(C2Nc3ccccc3-c3nc4ccccc4n32)nc1 (configuration not stated)	1%	-4	7%	-9%	-7%	-11
O=C(Nc1cccc(-c2csc(Nc3ccccc3)n2)c1)c1ccccc1	-14%	31*	1%	-12%	-6%	84*
c1ccc(CC2CCN(Cc3nc(-c4ccccc4)no3)CC2)cc1	-10%	15*	3%	-3%	1%	29
CN(C)c1ccc(C(=O)NCc2ccc3c(c2)OCO3)cc1	0%	8	-1%	-2%	-1%	8
O=C(CSc1nnc2sc3ccccc3n12)c1ccco1	-5%	40*	-9%	15%	-15%	100*
COc1ccc2sc(N(Cc3cccnc3)C(=O)c3ccc4c(c3)OCCO4)nc2c1	nt	nt	nt	nt	-1%	nt
O=C(NNC1CC(=O)N(c2ccccc2)C1=O)c1ccco1 (configuration not stated)	-17%	4	0%	8%	-2%	17
Cc1ccc2cc3cc(C(=O)N4CCCCC4C)oc3nc2c1 (configuration not stated)	-20%	21*	-2%	0%	1%	61*
O=C(O)CCCn1c(=S)[nH]c2c(sc3ccc([N+](=O)[O-])cc32)c1=O	0%	-2	?	?	20µM*	-3
COc1ccc(NC(=O)c2ccc(Cc3ccc(C)cc3)o2)cc1	-23%	24*	4%	3%	2%	29
CCOC(=O)N1CCN(Cc2nc(-c3ccccc3)no2)CC1	7%	19	-10%	4%	3%	62*
Cc1ccccc1CN1C(=O)c2ccccc2Sc2ccc(C(=O)NC3CCCC3)cc21	nt	nt	nt	nt	2%	nt
